Laboratory results: PubChem BioAssay AID588855 (National Center for Advancing Translational Sciences (NCATS), 2011)
Screen size: about 410,000 compounds; about 5,000 (1.2%) were called active. Not shown: some 13% with an inconclusive outcome. What follows is part of a selection rich in actives, with near analogues and random picks from the rest. Values without a mark were called inactive. Calls come from the whole dose curve; as a rule, active = well fitted inhibition curve with a large enough effect; inconclusive = small, poorly fitted or top-dose-only effect; inactive = no such curve, though single readings can be large or run the other way.

Test: qHTS for Inhibitors of TGF-b; note: nearly all actives have a fitted effect of over 65% in size
Conditions: HepG2 CAGA-GFP TGF-b/SMAD3 reporter, GFP fluorescence, 18 h, TGF-beta stimulated, 500 pg/mL final; series mostly up to 46.1 µM; activity, negative = inhibition: at the top concentration
Excerpt: TGF-b is a main component in the TGF-b signaling pathway which plays diverse roles in cellular and development pathways. TGF-b is the mediated by the transcription factors Smads. Although the Smad-dependent pathway is the primary canonical TGF-b signaling node, TGF-b1 can also activate alternative signaling pathways, including those involving MAPK (ERK, JNK and p38). This interaction may mediate or enhance Smad-dependent responses, or can exert Smad-independent effects. The complexity of this signaling cascade allows the TGF-b superfamily to perform unique, overlapping or redundant functions. We believe that targeting the TGF-beta pathway at the Smad-transcription factor level may eliminate the consequences of disrupting the entire pathway and offer specificity without affecting other signaling pathways. Smad3 is the primary transducer of TGF-b's signals and Smad3 regulates many functions attributed to TGF-b signaling. We hypothesize that Smad3 inhibitors will selectively eliminate Smad3-specific TGF-beta signals without undesired off-target effects. We aim to identify Smad3-small molecule antagonists using a quantitative high throughput screening (qHTS) approach.
A high-throughput assay was developed to screen the NIH Molecular Libraries Small Molecule Repository (MLSMR). This is a cell based assay, where TGF-b is tagged with GFP. A counterscreen is run that looks at cytotoxicity (please see summary AID).
MH087449NIH Chemical Genomics Center [NCGC]
NIH Molecular Libraries Probe Centers Network [MLPCN]
Assay Submitter (PI): Sushil Rane, National Institute of […]
Suspensions of trypsinized HEPG2 CAGA-GFP cells were dispensed into white, tissue culture-treated, solid 1536-well plates at 5uL/well (1000 cells/well final concentration) in DMEM medium supplemented with 1% FBS. Plates were incubated at 37 degrees C for 2 hours, after which 23 nL of compounds or DMSO were delivered to each well using a pin tool. One uL of recombinant TGF-beta in DMEM (1% FBS) was then dispensed (500 pg/mL final concentration), and plates were incubated at 37 degrees C for 18 hours. The plates were measured on an Acumen eX3 Explorer plate reader for GFP fluorescence (ex488/em500-530). GFP values were calculated by determining the mean GFP fluorescence of individual cells, and compiling these values for each well to determine a total well GFP signal. The %Activity was determined from the corrected fluorescence values. A titration of the known TGF-B inhibitor SB431542 was included to monitor plate performance, while unstimulated HEPG2 (-TGF-B) control wells were used to normalize %Activity of identified inhibitors; unstimulated wells corresponded to 100%Activity (full inhibition), while stimulated cell controls (+DMSO) were used to normalize 0%Activity (no inhibition).
Concentration-response curves were fitted to the signals arising from the resulting fluorescence. The concentration-effect curves were then classified based on curve quality (r2), response magnitude and degree of measured activity, and compounds were subsequently categorized based on their curve class.
Potency is the fitted concentration of half-maximal effect.

Row | Structure (SMILES) | activity, negative = inhibition [%] | Potency
1 | C[C@H]1CN([C@@H](C)CO)C(=O)CCCn2nncc2CO[C@H]1CN(C)C(=O)Oc1ccccc1 | 1.94 | –
2 | CN(C)/C=C(\C=[N+](C)C)c1[nH]ncc1[N+](=O)[O-] | 23.1 | –
3 | CCC1(CC(C)c2ccccc2)C(=O)NC(=O)NC1=O (centres undefined) | -0.656 | –
4 | O=C(O)c1cc[c]([Sb](=[O])([OH])[OH])cc1[N+](=O)[O-] | -13.1 | –
5 | O=Cc1cn(Cc2ccc(F)cc2Cl)c2ccccc12 | – | 8.91 µM (active)
6 | O=C1C2CCN(CC2)C1(CO)CO | -1.2 | –
7 | CC12CCC(O)CC1CCC1C2CCC2(C)C(C(=O)CC(O)C(F)(F)F)CCC12 (centres undefined) | -4.48 | –
8 | CC(=O)c1ccc(OC(NC(=O)Cc2ccccc2)C(Cl)(Cl)Cl)cc1 (centres undefined) | 0.817 | –
9 | CO[C@H]1[C@@H](O)[C@@H](C)O[C@H](O[C@H]2[C@H](Oc3cccc4c(O)c5c(=O)oc6ccc(C)c7c(=O)oc(c34)c5c67)O[C@H](C)[C@H](O)[C@@H]2O)[C@@H]1O | -9.07 | –
10 | CSCCC(c1nnnn1C(C)(C)C)N1CCC(n2c(=O)[nH]c3ccccc32)CC1 (centres undefined) | -13.8 | –
11 | CC(C)CN1Cc2cc(N3CCCCC3)ccc2-n2nncc2C1 | -32 | –
12 | COC1C(O)C(C)OC(OC2CCC3(C=O)C(CCC4C3CCC3(C)C(C5=CC(=O)OC5)CCC43O)C2)C1O (centres undefined) | – | 0.355 µM (active)
13 | Cc1ncoc1C(=O)NCC1=C(c2cccc3ccccc23)C[C@@H]2CC[C@H]1N2Cc1ccco1 | -27.8 | –
14 | CCN(CC)C(=O)c1ccc(NC(=O)c2sccc2-c2ccccc2)cc1 | -23.7 | –
15 | C[C@]12CCC3C(CC[C@H]4C[C@@H](O)CC[C@]34C)C1CC[C@@H]2O (some centres undefined) | 15 | –
16 | COc1ccc(C2NCc3ccc4c(c3-n3cccc32)OCO4)cc1OC (centres undefined) | 17.7 | –
17 | CN(C(=O)c1cccc(NC(=O)Cc2cccc([N+](=O)[O-])c2)c1)C1CCCCC1 | – | 20 µM (active)
18 | CN1CCN(/N=C/c2c[nH]c3ccccc23)CC1 | 8.85 | –
19 | CCOc1ccc(CNC(=O)c2cccc(Nc3nc4ccccc4n4nnnc34)c2)cc1OC | 63 | –
20 | Cc1nc2ccccn2c1P(=S)(N1CCCCC1)N1CCCCC1 | -1.83 | –
21 | O=C(O)/C=C/c1ccc2c(c1)OCO2 | 23.6 | –

Row | Structure (SMILES) | activity, negative = inhibition [%] | Potency
22 | O=C(COC(=O)Cc1ccccc1)Nc1ccc(F)cc1 | -9.05 | –
23 | CC1=C(C(=O)Nc2ccccc2)S(=O)(=O)CCO1 | 5.26 | –
24 | CNC(=O)N(C)c1nnc(C(C)(C)C)s1 | -7.7 | –
25 | Cc1ccc(Oc2cnn(-c3ccccc3)c(=O)c2Br)cc1 | 27 | –
26 | Cc1nnc(NC(=O)c2cccn(Cc3cccc(F)c3)c2=O)s1 | -14.8 | –
27 | COc1cc(C2c3cc4c(cc3C(O)C3COC(=O)C23)OCO4)cc(OC)c1OC (centres undefined) | -56.2 | –
28 | CCOP(=S)(OCC)SCOC(=O)NCC(=O)OC | -14.9 | –
29 | COc1ccc(C2C=C(C)Oc3c2c(=O)oc2ccccc32)cc1OC (centres undefined) | -7.94 | –
30 | CCn1cc(CN2CCCC(C(=O)c3cccc(C(F)(F)F)c3)C2)cn1 (centres undefined) | 1.53 | –
31 | ClCCN(CCCl)c1ccc(C=Nc2ccc(/C=C/c3ccnc4ccccc34)cc2)cc1 | -16.9 | –
32 | CC1(C)Cc2c(C#N)c(N3CCNCC3)nc(-c3ccco3)c2CS1 | 0 | –
33 | Cc1ccccc1NC(=O)COC(=O)c1cc(C)n(C2CC2)c1C | -18.3 | –
34 | CN(C)CCN(CC1CCCN(Cc2ccccc2F)C1)C(=O)Cc1ccc(F)c(F)c1 (centres undefined) | -1.79 | –
35 | O=c1c2ccccc2nc(/C=C/c2ccc(F)cc2)n1-c1ccccc1O | – | 10 µM (active)
36 | Cc1cccc(Cn2cccc(C(=O)Nc3ccc4c(c3)OCCO4)c2=O)c1 | – | 10 µM (active)
37 | CCOC(=O)CNC(=O)N1Cc2cc(N3CCCCC3)ccc2-n2nncc2C1 | -17.2 | –
38 | CC(=O)C1(O)CCC2C3CCC4=C(Cl)C(=O)CCC4(C)C3CCC21C (centres undefined) | 3.07 | –
39 | Cc1nc2ccccc2c(=O)n1-c1ccc(Cl)cc1Cl | 2.9 | –
40 | COc1ccc(NC(=O)N2Cc3ccccc3-n3nncc3C2)cc1 | 12.2 | –
41 | CCOC(=O)c1cccc(C2=C(CNC(=O)c3ccncc3)[C@H]3CC[C@@H](C2)N3Cc2ccccc2)c1 | -12.1 | –
42 | CC(C)(C)c1ccc(CN2C(=O)CN=C(c3ccccc3)c3ccccc32)cc1 | – | 11.2 µM (active)

Row | Structure (SMILES) | activity, negative = inhibition [%] | Potency
43 | Cn1cc(/C=C/c2nc3ccccc3c(=O)n2-c2ccccc2)c2ccccc21 | 0.0962 | –
44 | O=C(Oc1ccc2c(c1)CCC2)N1CCOCC1 | 32.9 | –
45 | O=c1c2ccccc2nc(CBr)n1-c1ccc(Cl)cc1 | 5.25 | –
46 | COc1ccc2cc1Oc1ccc(cc1)C[C@H]1c3cc(c(OC)cc3CCN1C)Oc1c(O)c(OC)cc3c1[C@H](C2)N(C)CC3 | – | 7.94 µM (active)
47 | CNC(=S)N/N=C1\C2CN3CCN(C2)CC1(c1ccccc1)C3 | 3.41 | –
48 | COC(=O)C1=C(c2cc3ccccc3s2)C[C@@H]2CC[C@H]1N2C(=O)NCCO | -5.77 | –
49 | COc1ccc2c(c1)NP(=S)(c1ccccc1)N2 (centres undefined) | 0 | –
50 | CCCCCCCCCCCCn1ccc(=N)cc1 | – | 10 µM (active)
51 | O=C(N/N=C/c1c(O)n(Cc2ccccc2)c(=O)[nH]c1=O)c1ccccc1 | -2.56 | –
52 | COc1c(O)ccc2c1-c1c3c(cc4c1C(C2)N(C)CC4)OCO3 (centres undefined) | 6.67 | –
53 | Cc1ccc(OC(=O)N(C)C[C@@H]2OCc3cnnn3CCCC(=O)N([C@H](C)CO)C[C@@H]2C)cc1 | 9.78 | –
54 | Cn1c(O)c(C=NCCCC(=O)O)c(=O)n(C)c1=O | -7.57 | –
55 | CC1CCCCN1Cc1cccnc1 (centres undefined) | -4.61 | –
56 | CCCCC(=O)N/N=C/c1c(O)n(CC)c(=S)n(CC)c1=O | – | 22.4 µM (active)
57 | CN(C)C(=O)Oc1ccc(NC(=O)N2CCOCC2)cc1 | -16.7 | –
58 | C[C@H]1CN([C@@H](C)CO)C(=O)CCCn2nncc2CO[C@H]1CN(C)C(=O)Oc1cccc2ccccc12 | -17.7 | –
59 | CCOc1cccc(=NC2CCCCC2)c2c(C)[nH]c(C)c12 | – | 10 µM (active)
60 | c1cc2c(c(NC3=NCCCS3)c1)CCCC2 | 10.7 | –
61 | Cc1cccc(-n2c(O)c(C=NC34CN5CN(CN(C5)C3)C4)c(=O)[nH]c2=O)c1 | 5.66 | –
62 | OC(Cn1c2ccccc2c2ccccc21)C[n+]1ccccc1 (centres undefined) | -14.8 | –
63 | O=C(Cc1ccccc1)N1CCN(C2CCCCCC2)CC1 | 6.26 | –

Row | Structure (SMILES) | activity, negative = inhibition [%] | Potency
64 | CC[C@H]1CN2CCc3cc(OC)c(OC)cc3[C@@H]2C[C@@H]1C[C@H]1NCCc2cc(OC)c(OC)cc21 | – | 0.0891 µM (active)
65 | CCOC(=O)C(O)(c1ccc(N=Cc2ccccc2O)c(C)c1)C(F)(F)F (centres undefined) | -3.24 | –
66 | O=P1(Oc2ccccc2)CC(O)C(O)C(COCc2ccccc2)O1 (centres undefined) | -2.34 | –
67 | N#Cc1c(Cl)c(Cl)c(Cl)c(C#N)c1Cl | – | 0.251 µM (active)
68 | COc1ccc2c(c1)[C@]13CCCCC1C(C2)N(C)CC3 (some centres undefined) | -24.2 | –
69 | COc1ccccc1OC(=O)c1ccc(C)c(S(=O)(=O)N2CCOCC2)c1 | -12.5 | –
70 | CCC(C)(O)C(=O)OC1C(=O)OC2CC3C(C)=CC(=O)C(O)C3(C)C3C4(O)OCC23C1C(C)C4O (centres undefined) | – | 0.355 µM (active)
71 | C[C@]12CC[C@H](O)C[C@H]1CC[C@@H]1C2CC[C@]2(C)[C@@H](C3=CC(=O)OC3)[C@@H](O)C[C@]12O (some centres undefined) | – | 11.2 µM (active)
72 | c1ccc(N2Cc3ccccc3-n3nncc3C2)nc1 | 18.6 | –
73 | CC(=O)NCC1=C(c2ccc3ccccc3c2)C[C@@H]2CC[C@H]1N2Cc1ccco1 | 15.6 | –
74 | O=c1[nH]c(CN2CC=C(c3ccccc3)CC2)nc2scc(-c3cccs3)c12 | -20.4 | –
75 | COc1ccc2c(c1O)-c1cccc3c1[C@@H](C2)N(C)CC3 | 15.1 | –
76 | COc1cc(C(c2c(O)c3ccccc3oc2=O)c2c(C)n(C)n(-c3ccccc3)c2=O)ccc1O (centres undefined) | – | inactive
77 | CC(=O)Nc1ccc(CC#N)cc1 | 8.86 | –
78 | COC(=O)C1=C(c2ccc(OCc3ccccc3)cc2)C[C@@H]2CC[C@H]1N2C(=O)NCc1cccc(F)c1 | -12.6 | –
79 | CN(C)P(=S)(Nc1ccccc1)C(Cl)(Cl)Cl (centres undefined) | -5.56 | –
80 | O=C(NCC1=C(c2ccc3ccccc3c2)C[C@@H]2CC[C@H]1N2Cc1ccco1)c1cccs1 | 0.825 | –
81 | CN(C)CC1Oc2ccccc2OC1(O)c1ccccc1 (centres undefined) | – | 2.82 µM (active)
82 | O=C1CC(=O)N(Cc2ccccc2)C(=O)N1CCCCCCN1C(=O)CC(=O)N(Cc2ccccc2)C1=O | 0 | –
83 | O=c1c2ccccc2[nH]c(=S)n1-c1cccc(Cl)c1 | -2.46 | –
84 | CC(=O)OC1C2(CC3N4C(=O)C5(CO)SSC4(CC31O)C(=O)N5C)OC(C)C(C)(C)C2=O (centres undefined) | – | 0.794 µM (active)
